# From PubChem BioAssay AID1822 (The Scripps Research Institute Molecular Screening Center, 2009)
# In all, about 290,000 compounds went through this assay and about 3,500 (1.2%) were called active. For the sample, actives were picked, then their nearest neighbours and some compounds at random. A number with no mark means an inactive call.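 The calls were made as follows: active = inhibition above the campaign mean inhibition over all tested compounds plus 3 SD (cut at about 28% in these data); inactive = the rest.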
# Tested on: M18 aspartyl aminopeptidase (Plasmodium falciparum 3D7)
# Assay: inhibition of P. falciparum M18 aminopeptidase – biochemical, QFRET, recombinant enzyme, primary screen (AID 1822);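 also: 0% = plate median of test compound wells and 100% = 2 mM ZnCl2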
# Settings: recombinant PfM18AAP, H-Glu-NHMec fluorogenic cleavage; at 7.35 µM; active compounds read high
row,SMILES,inhibition
1,COc1ccc(N2CCN(C(=O)Cn3cnc4sc(C)c(S(=O)(=O)N5CCOCC5)c4c3=O)CC2)cc1,2.52%
2,N#Cc1ccc(C(c2nnnn2CCc2ccccc2)N2CCCCCC2)cc1 (stereo not drawn),-9.05%
3,Cc1c(C)c(C)c2[nH]c(=S)[nH]c2c1C,-2.04%
4,COc1ccc(C(=O)NC2CC(C)(C)Cc3c2cnn3-c2ccccc2)c(OC)c1 (stereo not drawn),0.86%
5,COc1ccccc1/C=N\Nc1cc(C)nc(-n2nc(C)cc2C)n1,4.17%
6,CCC(C)(C)NC(=O)C1c2ccccc2Oc2ccccc21,0.98%
7,CCOc1ccccc1NC(=O)c1cccnc1,-12.7%
8,COc1cccc(OCC(=O)NNC(=O)c2cnccn2)c1,0.44%
9,COC(=O)C1CCN(C(=O)c2ccc3oc(Cc4ccc(Cl)cc4)nc3c2)CC1,6.38%
10,CCOC(=O)c1c(-c2ccccc2)oc2cc(Br)c(O)cc12,-7.24%
11,Cc1ccc(CNC(=O)[C@@H](NC(=O)Cc2ccccc2)C(C)C)cc1,5.66%
12,Cc1ccc(-n2c(C)cc(/C=N/Nc3ccc([N+](=O)[O-])cn3)c2C)c(C)c1,7.66%
13,COc1ccccc1Cc1nc(-c2ccc(C)cc2)no1,0.56%
14,CC(C)(C)c1nnc(N/N=C/c2ccc(O)cc2)n(N)c1=O,44.5% (active)
15,O=CN1CCN(C(=O)c2ccc(Br)o2)CC1,-0.01%
16,O=[N+]([O-])c1ccc(O)c(/C=N/Nc2ccccc2[N+](=O)[O-])c1,-13%
17,CN(C)CCCN(C(=O)COc1ccccc1)c1nc2c(Cl)cccc2s1,-2.07%
18,O=[N+]([O-])c1ccc(N=Cc2c(O)ccc3ccccc23)cc1,-0.85%
19,Oc1c(Cl)cc(Cl)cc1/C=N/c1ncn[nH]1,45.4% (active)
20,C=CCOc1ccccc1NC(=O)CN1C(=O)CNC1=O,-12.8%
21,COc1cc(NC(=O)C2=CC(c3ccco3)=NS(=O)(=O)N2C)cc(OC)c1OC,3.32%
22,O=S(=O)(c1ccc(Br)cc1)c1nc(-c2ccccc2)oc1N1CCOCC1,-11.7%
23,CCc1c(C)sc(NC(=O)c2cccs2)c1C(N)=O,-38.8%
24,O=C(NC(=S)Nc1ccc(Cl)c(C(=O)O)c1)c1cncc(Br)c1,15.9%
25,COc1ccccc1NC(=O)CCC(=O)N1CC(C)Oc2ccc(C)cc21 (stereo not drawn),-4.62%

row,SMILES,inhibition
1,O=C1c2cccc3c([N+](=O)[O-])ccc(c23)C(=O)N1CC1CCCO1 (stereo not drawn),4.32%
2,Cc1cccc(C(=O)NNC(=O)CSc2nnc(C(C)C)n2C)c1,-1.87%
3,CCOC(=O)c1c(C)[nH]c(C)c1S(=O)(=O)NCCCc1ccco1,-16.1%
4,Cc1ccsc1C(=O)N[C@@H](C)c1nnc2ccccn12,-8.31%
5,Cc1cc(/C=C2\SC(=O)N(C)C2=O)c(C)n1-c1cccc(C(=O)O)c1,7.23%
6,CCOC(=O)c1c(-c2ccccc2)oc2cc(Br)c(O)c(C=O)c12,28.4% (active)
7,CCOC(=O)CSc1nnc(NC(=O)C2CC(=O)N(c3ccc(F)cc3)C2)s1 (stereo not drawn),-0.3%
8,CC(=O)N1CCOc2ccc(S(=O)(=O)N3CCN(c4cccc(C(F)(F)F)c4)CC3)cc21,-2.98%
9,CCOC(=O)CSc1nc2sc3c(c2c(=O)[nH]1)CC(C)(C)OC3,10.6%
10,O=C(CNC(=O)C1COc2ccccc2O1)N/N=C/c1cc(Br)c(O)c(Br)c1 (stereo not drawn),10.4%
11,O=S(=O)(c1ccc(NC(=S)NN=C(C2CC2)C2CC2)cc1)N1CCOCC1,34.2% (active)
12,COc1ccc(C(=O)O/N=C(\N)c2ccccn2)cc1[N+](=O)[O-],-11.1%
13,CCOc1ccc(C(=O)Nc2ccc(S(=O)(=O)NCC3CCCO3)cc2)cc1OCC (stereo not drawn),-11.8%
14,O=C(CSc1ncn[nH]1)Nc1nc(-c2cccc([N+](=O)[O-])c2)cs1,41.6% (active)
15,Oc1ccc(C2Nc3cccc4cccc(c34)N2)cc1,31.7% (active)
16,CC(=O)c1ccc(NC(=O)CCNS(=O)(=O)c2cc(Br)cnc2N)cc1,-3.06%
17,Brc1cc(/C=N/n2cnnc2)oc1Br,13.5%
18,CCN1/C(=C/C(=S)Nc2ccccc2)Sc2ccccc21,46.3% (active)
19,Cc1ccc(C)c(NC(=O)CCC(=O)NNC(=O)c2cccs2)c1,-0.77%
20,NC(=O)c1c(Nc2nc3c(F)cccc3s2)sc2c1CCCC2,49.1% (active)
21,CCOc1ccc(/C=N/Nc2nncc(-c3ccccc3)n2)cc1OC,8.38%
22,COc1ccc(N(Cc2cc3ccc(C)cc3[nH]c2=O)S(=O)(=O)c2ccccc2)cc1,6.49%
23,COc1cccc(N(CC(=O)NCc2ccccc2)C(=O)CCC(=O)Nc2nccs2)c1,-7.44%
24,N#C/C(=C\c1ccc(-c2cccc([N+](=O)[O-])c2)o1)C(=O)NCCN1CCOCC1,2.81%
25,COc1cc(Nc2nc3ccc(Cl)cc3n3cnnc23)cc(OC)c1OC,-5.42%

row,SMILES,inhibition
1,CCN(CC)S(=O)(=O)c1cc([N+](=O)[O-])ccc1N=Nc1c(O)n(C)c2ccccc12,-3.78%
2,Cc1ccc(OCC(=O)Nc2nnc(-c3ccco3)s2)cc1,-1.67%
3,Cc1ccsc1/C=N/NC(=O)Cc1cc(=O)[nH][nH]1,1.38%
4,CCS(=O)(=O)c1cc([N+](=O)[O-])c(Sc2ccccc2N)s1,38.9% (active)
5,O=C(N/N=C/c1coc2ccccc2c1=O)c1cc2ccccc2o1,36.8% (active)
6,O=c1[nH]n2c(=O)c3c([nH]c2c1N=Nc1ccccc1)CCC3,31.3% (active)
7,Cc1cc(OCc2cc(C(=O)NCc3cc(C(C)C)no3)no2)cc(C)c1Cl,-17.4%
8,Cc1onc(C(=O)Nc2ccc3c(c2)OCO3)c1[N+](=O)[O-],-1.41%
9,COc1ccc(C(=O)NC2CC2)cc1OC1CCN(C/C=C/c2ccccc2)CC1,-7.74%
10,Cc1cc(C)nc(Nc2cc([N+](=O)[O-])ccc2C)n1,-2.82%
11,Cn1c(=O)c([N+](=O)[O-])c(Oc2ccccc2)c2ccccc21,24%
12,CCn1nc(C)c(CNC(=O)C2CCC(=O)N(Cc3cccc(F)c3)C2)c1C (stereo not drawn),-1.99%
13,C=CCOc1cccc(CNCc2cccnc2)c1,-17.3%
14,COc1ccc2c(c1)C(C)=CC(C)(C)N2C(=O)Nc1ccccc1,34.2% (active)
15,Cc1nc2sc(C(c3ccco3)N3CCC4(CC3)OCCO4)c(O)n2n1 (stereo not drawn),0.84%
16,Cc1cc(-c2n[nH]c(=S)n2/N=C/c2ccco2)n[nH]1,6.34%
17,OCCN1CCN(c2nnc(-c3ccccc3)c3ccccc23)CC1,4.34%
18,O=C(CSc1nc(Nc2ccccc2)nc(N2CCOCC2)n1)Nc1cc(Cl)ccc1O,3.26%
19,S=c1[nH]nc(-c2ccco2)n1/N=C/c1ccc(Br)s1,28% (active)
20,Cc1ccc(NNC(=O)c2cccs2)cc1Cl,28.9% (active)
21,CC(C)(C)NC(=O)NC(=O)COC(=O)C1c2ccccc2Oc2ccccc21,6.75%
22,NC(=O)C1CCN(C(=O)/C(=C/c2ccco2)NC(=O)c2ccccc2)CC1,35.1% (active)
23,O=C(OCC1O[C@@H](OC(=O)c2cc(O)c(O)c(O)c2)[C@@H](OC(=O)c2cc(O)c(O)c(O)c2)[C@@H](OC(=O)c2cc(O)c(O)c(O)c2)[C@@H]1OC(=O)c1cc(O)c(O)c(O)c1)c1cc(O)c(O)c(O)c1 (stereo partly drawn),41.3% (active)
24,CCC(=O)NC(Nc1cc(C)ccn1)(C(F)(F)F)C(F)(F)F,-6.4%
25,COc1cccc(N(C(=O)CNC(=O)c2ccco2)C(C(=O)NC2CCCCC2)c2cccnc2)c1 (stereo not drawn),9.7%

row,SMILES,inhibition
1,CCC(C)C(NC(=O)C1CCC(=O)N1C(=O)OCc1ccccc1)C(=O)NC(C(=O)N1CCCC1C(N)=O)C(C)CC (stereo not drawn),1.63%
2,O=C(N/N=C/c1ccc(OC(=O)c2ccccc2Cl)cc1)c1ccc(O)cc1,8.47%
3,NC(=S)N/N=C/c1coc2cc(Cl)ccc2c1=O,50.2% (active)
4,CC(C)(C)OC(=O)NNc1c2ccccc2nc2ccccc12,29.7% (active)
5,CC/C(C)=N/Nc1nc2sc3c(c2c(=O)[nH]1)CC(C)(C)OC3,48.8% (active)
6,CCCCNc1ccc(C(=O)Nc2cccc(C)n2)cc1[N+](=O)[O-],-6.29%
7,S=C(NCCCc1ccccc1)Nc1ccc(Br)cc1,-6.24%
8,Cc1c(OC(C)C(=O)NCC2CCC(C(=O)O)CC2)ccc2c1oc(=O)c1ccccc12 (stereo not drawn),5.1%
9,Cc1nc2ccc(S(=O)(=O)NC(C(=O)N3CCCCCC3)C(C)C)cc2s1 (stereo not drawn),-0.39%
10,Cc1cc2c(C)nc(N/N=C/c3ccccc3)nc2o1,37.1% (active)
11,Cc1cc(NC(=O)CCC(=O)N(CC(=O)NCC2CCCO2)c2ccccc2)no1 (stereo not drawn),-2.56%
12,Cc1ccc2c(c1)c1ncnc(N3CCc4ccccc4C3)c1n2C,-0.51%
13,O=C(NNc1c2ccccc2nc2ccccc12)c1cc2ccccc2cc1O,1.24%
14,COc1ccc(CN2CCN(C(=O)CCC(=O)Nc3nnc(C(C)C)s3)CC2)cc1F,0.79%
15,O=c1c(/C=N/O)coc2ccc(Cl)cc12,8.13%
16,O=C(Nn1cnc2ccccc2c1=O)c1ccc([N+](=O)[O-])cc1Cl,-1.63%
17,COc1cc(/C=N/Nc2nc3ccccc3s2)ccc1O,4.41%
18,CCOC(=O)N1CCN(C(=O)c2ccc3c(=O)n(CCc4ccc(OC)c(OC)c4)c(=O)[nH]c3c2)CC1,4.45%
19,CCOC(=O)C1(Cc2cccc(OC)c2)CCCN(C(=O)CCSC)C1 (stereo not drawn),-2.88%
20,COc1ccc(CCNC(=O)CCNS(=O)(=O)c2cc(Br)cnc2N)cc1OC,-9.76%
21,CN1/C(=C\C=C2\N=C(c3ccc(F)cc3)OC2=O)C(C)(C)c2ccccc21,-0.7%
22,CCOc1ccc(S(=O)(=O)NCc2ccc3c(c2)OCO3)cc1C,-10.2%
23,O=C(O)CC(CC(=O)N1CCOCC1)c1ccccc1 (stereo not drawn),-1.93%
